SUMO Mot1 rescue – inhibitors of SUMOylation pathway: yeast Mot1-301 growth rescue; actives 1% (n = 320,000); S. cerevisiae Mot1-301 growth rescue, ATP luminescence, 38.5C; percent above DMSO median, 100 means doubled; growth rescue, % at 18.8 µM;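 active means every valid replicate shows activation above 250% relative to neutral control wells; inactive means the rest, any valid replicate at or below 250%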
SKN-1 inh – inhibitors of C. elegans SKN-1; C. elegans VP596 Pgst-4::GFP/RFP ratio, acrylamide-induced, 24 h; inhibition, % at 21.8 µM; actives 0.49% (n = 360,000); AID 624304;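 active means interference check ratio from 0.5 to 1.5 plus GFP to RFP signal ratio inhibition reaching or exceeding a fixed threshold, cut at about 30% in these data, passing the limit was not always enough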
sPLA2-III inh – Inhibits HGIII-sPLA2 liposome hydrolysis, primary screen; Q9NZ20; QFRET BODIPY PC-A2 liposome hydrolysis, fluorescence; inhibition, % at 12.2 µM; actives 0.56% (n = 370,000); AID 743126;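 active means inhibition above mean plus 3 SD of compounds lying within the high and low control bounds, cut at about 19% in these data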
Target sequence (Q9NZ20 whole entry, looked up): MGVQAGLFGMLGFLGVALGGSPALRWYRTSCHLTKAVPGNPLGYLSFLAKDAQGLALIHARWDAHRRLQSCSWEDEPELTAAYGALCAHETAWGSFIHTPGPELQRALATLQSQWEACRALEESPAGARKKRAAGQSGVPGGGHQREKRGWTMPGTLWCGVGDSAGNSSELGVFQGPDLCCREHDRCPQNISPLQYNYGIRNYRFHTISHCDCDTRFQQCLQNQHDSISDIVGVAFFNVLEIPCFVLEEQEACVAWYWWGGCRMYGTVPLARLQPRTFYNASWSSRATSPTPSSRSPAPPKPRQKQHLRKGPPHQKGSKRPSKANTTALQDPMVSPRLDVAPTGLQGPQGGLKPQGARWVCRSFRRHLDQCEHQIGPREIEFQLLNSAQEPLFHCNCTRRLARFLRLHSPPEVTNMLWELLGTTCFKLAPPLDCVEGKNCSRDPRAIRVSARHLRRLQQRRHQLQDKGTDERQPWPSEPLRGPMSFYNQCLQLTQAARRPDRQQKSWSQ
Efflux pump mplx – antifungal efflux pump inhibition, Nile Red retention. S. cerevisiae Candida pump triplex. inhibition, % at 10 µM. actives 0.44% (n = 330,000);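 active means plate passing quality check with inhibition over a set limit, or well fluorescence over plate mean plus 4 SD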;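 further: Nile Red retained in pooled yeast measured as flow cytometry median fluorescence; higher means more Nile Red kept so more efflux inhibition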
Yeast Mot1 SUMO – yeast SUMO pathway inhibition in dose response. growth activity, percent, % at 42 µM. shares compounds with SUMO Mot1 rescue. S. cerevisiae Mot1-301 galactose growth, ATP luminescence, 24 h; -100 = growth of slx-deleted rescue strain. 2,300 tested, under 10 active;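 active means Signal drops as the depositor expects, and the fitted half-maximal dose is no more than ten times the top valid tested dose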;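 further: more negative values mean stronger growth rescue toward the control strain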
Numbers stand for hits; n = inactive; x = no result shown; + = active, no number. Sampled rows, rich in hits. Any-hit rate of the full collection: about 2.2%.

SMILES	SUMO Mot1 rescue	SKN-1 inh	sPLA2-III inh	Efflux pump mplx	Yeast Mot1 SUMO
Cc1cc(C)c(S(=O)(=O)N2CCCOC2CNC(=O)C(=O)NCc2cccs2)c(C)c1 (centres undefined)	n	n	n	n	x
CC1CCN(C(=O)C2CCCN(C(=O)c3ccc4c(c3)NC(=O)CS4)C2)CC1 (centres undefined)	x	x	n	x	x
O=C(CCC(=O)OCC(=O)c1ccc(Br)cc1)Nc1cccc2cccnc12	429	n	n	n	n
CC(=O)c1cccc(NC(=O)CN(c2cccc(F)c2)S(C)(=O)=O)c1	682	n	n	n	n
CN(C)CCCNC(=S)/N=c1\sccn1Cc1ccccc1Cl	n	n	n	n	x
Cc1cc(Br)ccc1NC(=O)CN1C(=O)C2C3CC(c4ccccc4)C(C3)C2C1=O (centres undefined)	n	n	n	n	x
O=C(Nc1ccc(F)cc1F)C1CCN(S(=O)(=O)c2cccnc2)CC1	n	n	n	n	x
O=C(COc1ccccc1)Nc1cccc(-c2nnc(-c3ccccc3)o2)c1	+	n	n	n	n
O=C(CSc1nnnn1C1CC2CCC1C2)Nc1ccnc2ccccc12 (centres undefined)	775	n	n	n	n
Cc1ccc(NS(=O)(=O)c2ccc(NC(=O)C3CCCO3)cc2)cc1 (centres undefined)	469	n	n	n	n
Cc1nn(CC(=O)Nc2ccccn2)c(C)c1[N+](=O)[O-]	424	n	n	n	n
CCOc1ccc(NC(=O)C2CC(=O)N3CCCN=C3S2)cc1 (centres undefined)	+	n	n	n	n
COc1cccc(OC)c1OCC(O)CN1CCN(c2ccccc2)CC1 (centres undefined)	+	n	n	n	n
CCOC(=O)N1CCN(C(=O)c2cn(CC)c3ccc(S(=O)(=O)N4CCOCC4)cc3c2=O)CC1	n	n	n	n	x
COc1cc(C)c(Cl)c(C)c1S(=O)(=O)NCc1ccc2c(c1)OCO2	384	n	n	n	n
Cc1ccc(-n2nc3c(=O)n(CCCC(=O)NCc4cccc(F)c4)nc(C)c3c2C)cc1	597	n	n	n	n
CN(CP(=O)(O)C(O)c1ccccc1)S(C)(=O)=O (centres undefined)	935	n	n	n	n
COC(=O)C1(C)CCCC2(C)C3CCC(C(C)C)C(CO)C3C(CO)CC12 (centres undefined)	x	n	n	x	x
CCCCn1c(/N=C/c2ccc3c(c2)OCO3)nc2ccccc21	577	n	n	n	n
CCCOC(=O)C1=C(C)N(C)C(=O)NC1c1cc2c(cc1[N+](=O)[O-])OCO2 (centres undefined)	n	n	n	n	x
CCN(Cc1ccccc1)Cc1ccc(OCc2ccccc2)c(OC)c1	365	n	n	n	n
N#CC1=C(SCC(N)=O)NC(=O)CC1c1ccccc1Cl (centres undefined)	613	n	n	n	n
CC12CCC(=O)N1C(C(=O)Nc1ccccc1F)CS2 (centres undefined)	793	n	n	n	n
CCOc1ccccc1NC(=O)c1ccc2c(c1)C(=O)N(CC(C)C)C2=O	551	n	n	n	n
CCCCN(C(=O)C1CCCC1)C1CCS(=O)(=O)C1 (centres undefined)	x	n	n	x	x
SMILES	SUMO Mot1 rescue	SKN-1 inh	sPLA2-III inh	Efflux pump mplx	Yeast Mot1 SUMO
O=C(Cc1cccs1)Nc1cccc(-c2nnc(-c3ccco3)o2)c1	522	n	n	n	n
Cc1ccc(SC[C@H](C)CN2CC[C@H](C)CCC2=O)cc1	460	n	n	n	n
Cc1ccc(S(=O)(=O)Oc2ccc(/C=C(/NC(=O)c3ccccc3)C(=O)NCC(=O)O)cc2)cc1	n	n	n	n	x
OC(CC1CC12c1ccccc1-c1ncccc12)(c1ccccc1)c1ccccc1 (centres undefined)	n	n	n	n	x
CCCN1CCCCC(NC(=O)c2ccccc2C)C1=O (centres undefined)	x	x	n	x	x
CCN1C(=O)c2cccc3c(S(=O)(=O)Nc4ccc(OC)cc4OC)ccc1c23	768	n	n	n	n
Cc1ccc(-c2n[nH]c(=S)n2-c2ccccc2)cc1	n	n	n	n	x
O=c1cc(COc2ncnc3ccccc23)nc2sccn12	543	n	n	n	n
O=c1[nH][nH]c2c1[C@H](c1ccc(Cl)cc1)O[C@H](C1CCCC1)C2	x	n	n	x	x
CC(C)Oc1ccc(CCC(=O)NNC(=O)c2ccccc2C(=O)O)cc1	460	n	n	n	n
Cc1cc2ccccn2c1C(=O)c1ccc(Cl)cc1	n	n	n	n	x
COc1ccc(CCNC(=O)c2cc(=O)c3cc(C)ccc3o2)cc1OC	n	n	n	n	x
COc1ccc(-c2nnc(SCC(=O)Nc3ccc(S(=O)(=O)Nc4nccs4)cc3)n2-c2ccc(OC)cc2)cc1	x	x	n	x	x
COC(=O)[C@]12C[C@H](CC(=O)N3CCC(c4ccccc4)CC3)C(=O)N(Cc3cccc4ccccc34)C1=C[C@H](C1CCCC1)O[C@@H]2C	x	x	n	x	x
CCOc1ccc(NC(=O)CSc2nnc(Cc3csc(C)n3)o2)cc1	777	n	n	n	n
Cc1nc(N2CCN(c3ccccn3)CC2)c2c(C)c(C(=O)N3CCN(c4ccccc4F)CC3)sc2n1	427	n	n	n	n
CCOc1c(Br)cc(C(N)=O)cc1OC	n	n	n	n	x
COc1cc(NC(=O)C2CCCC2)c(OC)cc1Cl	n	n	n	n	x
COc1ccc(Cl)cc1N(C(=O)c1ccco1)C(C(=O)NC1CCCC1)c1ccncc1 (centres undefined)	407	n	n	n	n
CCOc1ccc(-c2nnc(SCC(=O)N3CCCC3)o2)cc1	713	n	n	n	n
Cc1ccc(NC(=O)Cn2nc(C)c3ccccc3c2=O)cc1	369	n	n	n	n
Cc1c(C(=O)NC(=S)Nc2ccccc2N2CCCC2)cccc1[N+](=O)[O-]	426	n	n	n	n
Nc1nonc1C(=O)N/N=C/c1ccc(-c2cccc(C(=O)O)c2)o1	n	x	x	n	x
Cc1ccc(Cl)cc1NS(=O)(=O)c1ccc2oc(=O)ccc2c1	n	n	n	n	x
CCCS(=O)(=O)NC(=O)C1(C)CCN(C(=O)c2c(-c3ccccc3)noc2C)C1 (centres undefined)	x	n	n	x	x
SMILES	SUMO Mot1 rescue	SKN-1 inh	sPLA2-III inh	Efflux pump mplx	Yeast Mot1 SUMO
CCOc1ccc(C(=O)Nc2ccc(N3CCN(C)CC3)cc2)cc1[N+](=O)[O-]	690	n	n	n	n
Cc1cc(=O)oc2ccc(OC(=O)CC(C)C)cc12	810	n	n	n	n
O=C(CSc1nnc(SCc2ccc(Cl)cc2)s1)N1CCOCC1	n	n	n	n	x
COc1ccc(S(=O)(=O)Nc2cccc(F)c2)cc1C	n	n	n	n	x
O=c1c2ccccc2ncn1-c1ccc(Cl)cc1Cl	747	35	n	n	n
Cc1cc(C)cc(C(=O)NC(CC(N)=O)c2ccc(NCCN3CCCC3)c([N+](=O)[O-])c2)c1 (centres undefined)	n	n	n	n	x
Cn1c(=NC(=O)COc2ccccc2)sc2cc(F)cc(F)c21	448	x	x	n	n
COc1ccc(C(=O)Sc2ccc(Cl)cc2)cc1OC	+	n	n	n	n
C/C(=N\NC(=O)c1ccc(Cl)cc1)c1cccnc1	714	n	n	n	n

Source: PubChem
